IDE exosite inh – exo-site inhibitors of human IDE, primary screen, biochemical, fluorescence anisotropy, probe displacement; purified IDE, FL-6b probe fluorescence polarization; active compounds read low; z-score at 20 µM; AID 1259349, 2017; 6.3% of 17,000 active;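 active = z-score of -3 or lower, meaning strong loss of probe binding signal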;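 note: His-tagged human IDE residues 42-1019 made in E. coli with 30 nM FL-6b probe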
An asterisk follows results filed as active. Many of the other results were omitted from the sample, so hits are more common in it than they were.

SMILES | IDE exosite inh
CS(=O)(=O)N1C[C@@H](O)COC[C@H]2O[C@@H](CC(=O)NCc3ccccc3)CC[C@@H]21 | 0.715
COCC#Cc1ccc([C@@H]2[C@H]3CN(C(=O)C4CC4)CC(=O)N3[C@H]2CO)cc1 | 2.56
CCC(=O)N1CC(=O)N2[C@@H](CO)[C@@H](c3ccc(C#Cc4cccnc4)cc3)[C@@H]2C1 | 1.96
O=C(C[C@H]1C[C@@H]2c3cc(NC(=O)c4ccc5c(c4)OCO5)ccc3O[C@@H]2[C@@H](CO)O1)NCc1ccc(Oc2ccccc2)cc1 | -0.723
CN(C)CC#Cc1ccc([C@H]2[C@@H](CO)N3CCCCN(C(=O)C4CCC4)C[C@H]23)cc1 | 0.0632
COc1ccccc1C#Cc1ccc([C@@H]2[C@H]3CN(CCC(F)(F)F)CCCCN3[C@H]2CO)cc1 | -7.78*
CCCNC(=O)C[C@@H]1CC[C@@H]2[C@H](COC[C@H](O)CN2C(=O)Nc2ccc(Cl)c(Cl)c2)O1 | 0.543
CCC(=O)N1CC(=O)N2[C@H](C1)[C@@H](c1ccc(-c3ccccc3F)cc1)[C@@H]2CO | -8.05*
O=C(c1cccnc1)N1CC(=O)N2[C@@H](CO)[C@@H](c3ccc(C#CCC4CCCC4)cc3)[C@@H]2C1 | 1.74
COc1ccc2c3c([nH]c2c1)[C@@H](CO)N(S(=O)(=O)c1ccc(C)cc1)CC31CN(Cc2ccccc2)C1 | -0.0446
COc1ccccc1-c1ccc2c(c1)[C@H]1[C@H](CCN1C(=O)CN1CCOCC1)[C@H](CO)N2C | -3.33*
O=C(C1CC1)N1CC[C@@H]2[C@H]1c1cc(Br)ccc1N[C@@H]2CO | 0.175
O=C(CN1CCOCC1)N1C[C@@H]2N[C@H](C1)C2c1ccc(-c2ccccc2)cc1 (stereo not given in full) | 1.57
CC(C)[C@H]1COCc2cnnn2CCC[C@@H](C)C(=O)N1 | 1.16
CCC(=O)N1[C@H](CO)[C@H](c2ccc(-c3cncnc3)cc2)[C@@H]1CN(C)C(C)=O | -0.161
CCN1CC(=O)N2[C@H](CO)[C@H](c3ccc(-c4ccccc4F)cc3)[C@@H]2C1 | -0.0549
CS(=O)(=O)Nc1ccc2c(c1)[C@H]1C[C@H](CC(=O)NCCc3ccccc3)O[C@H](CO)[C@H]1O2 | 0.693
COc1ccccc1-c1ccc([C@H]2[C@@H](CO)N(C(=O)C3CCOCC3)[C@H]2C#N)cc1 | -8.25*
O=C(Nc1cccc(F)c1)N1CC(=O)N2[C@H](CO)[C@H](c3ccc(-c4cccc(F)c4)cc3)[C@H]2C1 | 0.29
COc1cccc(NC(=O)N[C@H]2C=C[C@H](CC(=O)NCc3ccncn3)O[C@@H]2CO)c1 | 1.46
N#C[C@H]1[C@H](c2ccc(-c3cccnc3)cc2)[C@H](CO)N1C(=O)C1CC1 | 0.0343
COc1ccccc1C#Cc1ccc([C@H]2[C@@H](CO)N3CCCCN(C(=O)C4CCC4)C[C@H]23)cc1 | -10.3*
O=C(c1ccc(F)cc1)N1CC(=O)N2[C@H](CO)[C@@H](c3ccc(-c4ccccc4F)cc3)[C@H]2C1 | 0.687
O=S(=O)(c1ccccc1)N1[C@@H]2CNc3ccccc3[C@@H]2[C@@H]1CO | 2.89
O=C(C[C@@H]1CC[C@H](NC(=O)c2ccc3c(c2)OCO3)[C@H](CO)O1)NCc1ccc(Oc2ccccc2)cc1 | 2.9
SMILES | IDE exosite inh
O=C(Nc1ccccc1)N1CC(=O)N2[C@@H](CO)[C@H](c3ccc(-c4ccc(F)cc4)cc3)[C@@H]2C1 | 1.07
OC[C@H]1[C@H](c2ccc(/C=C/c3ccccc3)cc2)[C@@H]2CN(Cc3ccncc3)CCCCN12 | -4.52*
O=C(NC[C@H]1N[C@H](CO)[C@@H]1c1ccc(-c2cncnc2)cc1)c1ccccc1F | 2.24
Cn1cnc(S(=O)(=O)N2CCCCN3[C@H](CO)[C@@H](c4ccc(-c5ccc(F)cc5)cc4)[C@H]3C2)c1 | 2.16
O=C(c1ccccc1)N1CC(=O)N2[C@H](CO)[C@H](c3ccc(C4=CCCC4)cc3)[C@@H]2C1 | 0.486
O=C(CN1CCOCC1)N1CC(=O)N2[C@H](CO)[C@@H](c3ccc(-c4cccc(F)c4)cc3)[C@@H]2C1 | -1.92
CCC(=O)N1CC(=O)N2[C@@H](CO)[C@@H](c3ccc(C#Cc4cccc(OC)c4)cc3)[C@@H]2C1 | -11*
C[C@H](CO)N1C[C@H](C)[C@@H](CN(C)C(=O)Nc2ccc(C(F)(F)F)cc2)Oc2ncc(C3=CCCC3)cc2C1=O | -1.7
O=C(c1ccccc1F)N1CC(=O)N2[C@H](C1)[C@@H](c1ccc(-c3cccnc3)cc1)[C@@H]2CO | -3.11*
COCC(=O)N1CCCCN2[C@H](CO)[C@@H](c3ccc(C#Cc4cccnc4)cc3)[C@@H]2C1 | 0.0818
COc1ccccc1-c1ccccc1[C@@H]1[C@H](C#N)N(C(=O)C2CCOCC2)[C@H]1CO | -1.68
O=C1NCCOCc2cn(nn2)CC[C@H]1Cc1ccc(F)cc1 | -1.06
COc1ccccc1-c1ccc([C@H]2[C@@H](CO)N3CCCCN(C(=O)CN4CCOCC4)C[C@H]23)cc1 | -2.83
COCC(=O)N1CCCCN2[C@H](CO)[C@@H](c3ccc(C#Cc4cccnc4)cc3)[C@H]2C1 | 2.73
O=C(c1cnccn1)N1CC(=O)N2[C@@H](CO)[C@H](c3ccc(-c4ccccc4)cc3)[C@@H]2C1 | -3.76*

Screening data from PubChem.
